Results filed as inconclusive are left out. Calls of active or inactive are those of the source. Rule for the calls: active = hit-call score of the fitted dose curve at least 0.9, where 1 is the maximum; inconclusive = response in the unintended direction; inactive = score below 0.9.
biological target: sheep Cyclooxygenase-1 (Cox1), PTGS1 (gene 443551) (UniProt P05979); test: NVS_ENZ_oCOX1: NovaScreen (NVS) Enzymatic Assay for sheep Cyclooxygenase-1 (Cox1) (AID 2283239);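 note: actives reduce cyclooxygenase activity so potencies are for inhibitors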
Sequence (P05979 whole entry, looked up): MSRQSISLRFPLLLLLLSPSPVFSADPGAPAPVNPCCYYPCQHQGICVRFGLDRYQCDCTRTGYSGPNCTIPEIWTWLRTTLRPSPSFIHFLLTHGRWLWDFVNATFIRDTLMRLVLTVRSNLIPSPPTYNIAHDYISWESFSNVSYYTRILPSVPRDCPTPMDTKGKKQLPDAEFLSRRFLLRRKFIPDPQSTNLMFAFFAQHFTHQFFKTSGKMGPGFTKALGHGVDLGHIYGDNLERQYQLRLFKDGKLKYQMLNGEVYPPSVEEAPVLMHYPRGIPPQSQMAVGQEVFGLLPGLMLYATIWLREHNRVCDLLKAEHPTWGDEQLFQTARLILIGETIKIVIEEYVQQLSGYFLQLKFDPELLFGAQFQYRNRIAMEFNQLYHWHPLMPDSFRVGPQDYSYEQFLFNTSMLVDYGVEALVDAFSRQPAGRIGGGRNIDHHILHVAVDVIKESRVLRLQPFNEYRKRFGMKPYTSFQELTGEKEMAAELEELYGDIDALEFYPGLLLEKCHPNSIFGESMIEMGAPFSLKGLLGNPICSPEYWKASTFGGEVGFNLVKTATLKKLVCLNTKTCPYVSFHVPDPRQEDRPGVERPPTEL
Summary of the method: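 Ovine seminal vesicle extract; absorbance (colorimetric) enzyme read-out at 0.66 h post-dose. Primary: single conc 25 uM, duplicate. Follow-up: concentration series on actives. Activity = signal loss vs DMSO baseline.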

| Compound | outcome | AC50 |
| --- | --- | --- |
| Nc1ccc(Cl)cc1 | inactive | – |
| O=c1ssc(Cl)c1Cl | inactive | – |
| O=c1[nH]c2ccccc2c(=O)o1 | – | 4.96 µM (active) |
| CCOP(=S)(OCC)SCSCC | inactive | – |
| CCOP(=S)(S)OCC | inactive | – |
| Nc1cc2c3c(c1)C(c1ccccc1)=N[C@@H](NC(=O)c1cccnc1)C(=O)N3CC2 | – | 15.1 µM (active) |
| CC1(C)CN=C(NN=C(/C=C/c2ccc(C(F)(F)F)cc2)/C=C/c2ccc(C(F)(F)F)cc2)NC1 | – | 5.74 µM (active) |

system: rat Monoamine Oxidase, MAO-A, Central (MAOAC), gene 29253; test: NVS_ENZ_rMAOAC: NovaScreen (NVS) Enzymatic Assay for rat Monoamine Oxidase, MAO-A, Central (MAOAC) (AID 2283243);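 note: potency refers to inhibition seen as signal drop below DMSO baseline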
Summary of the method: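 Steps: rat brain protein extract dosed with test chemical (25 uM, duplicate, primary); incubated 1.5 h; radiolabelled product separated from substrate and counted. Signal loss versus DMSO scored as inhibition.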

| Compound | AC50 |
| --- | --- |
| Nc1ccc([N+](=O)[O-])cc1Cl | 15.1 µM (active) |
| Oc1ccc(I)cc1 | 19.9 µM (active) |
| c1ccc2c(c1)Nc1ccccc1S2 | 9.71 µM (active) |
| CCOP(=S)(OCC)SCS(=O)(=O)CC | 7.29 µM (active) |
| CC(=O)c1ccc(-c2ccccc2)cc1 | 18.6 µM (active) |
| Cc1ccc2c(c1N)C(=O)c1ccccc1C2=O | 25 µM (active) |
| CCOC(=O)c1ccccc1C(=O)OCC | 15.2 µM (active) |
| Nc1ccc2ccccc2c1 | 19.4 µM (active) |

system: guinea pig Leukotriene B4 Receptor (LTB4), gene 100379538; test: NVS_GPCR_gLTB4: NovaScreen (NVS) G Protein-Coupled Receptor Assay for guinea pig Leukotriene B4 Receptor (LTB4) (AID 2283247)
Description: NVS_GPCR_gLTB4 is a biochemical, single-readout assay that uses extracted gene-proteins from Guinea pig spleen membranes in a tissue-based cell-free assay. Measurements were taken 2 hours after chemical dosing in a 48-well plate.NVS_GPCR_gLTB4 is one of one assay component(s) measured or calculated from the NVS_GPCR_gLTB4 assay. It is designed to make measurements of radioligand binding, a form of binding reporter, as detected with scintillation counting signals by Filter-based radiodetection technology.Data from the assay component NVS_GPCR_gLTB4 was analyzed into 1 assay endpoint. This assay endpoint, NVS_GPCR_gLTB4, was analyzed in the positive analysis fitting direction relative to DMSO as the negative control and baseline of activity. Using a type of binding reporter, loss-of-signal activity can be used to understand changes in the binding as they relate to the gene Ltb4r. Furthermore, this assay endpoint can be referred to as a primary readout, because the performed assay has only produced 1 assay endpoint. To generalize the intended target to other relatable targets, this assay endpoint is annotated to the gpcr intended target family, where the subfamily is rhodopsin-like receptor.
Binding assays used specific radioligands (tritiated, iodinated) with non-radioactive competitive displacement ligands in agonist or antagonist protocols (as indicated) and various reference compounds and inhibitors to titrate specific binding to receptors and transporters. Most enzyme assays (CYPs, kinases, phosphatases, proteases, HDACs) used recombinant protein and specific substrates (fluorescence mostly, some colorimetric and radioactive) and inhibitors, followed by a biochemical separation of substrate and product. All assays for the biochemical HTS were initially run in duplicate at a single concentration (10 uM for CYP450 assays and 25 uM for all others). […]

| Compound | AC50 | outcome |
| --- | --- | --- |
| O=C(O)C1C(C(=O)O)C2(Cl)C(Cl)=C(Cl)C1(Cl)C2(Cl)Cl (stereo unspecified) | 2.88 µM (active) | – |
| CCC(C)(C)c1ccc(O)cc1 | 25 µM (active) | – |
| CSC(C)(C)C=NO | – | inactive |

biological target: guinea pig Opioid, Kappa 1 Receptor (OpiateK), OPRK1 (gene 100135587) (UniProt P41144); test: NVS_GPCR_gOpiateK: NovaScreen (NVS) G Protein-Coupled Receptor Assay for guinea pig Opioid, Kappa 1 Receptor (OpiateK) (AID 2283252);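 note: radioligand displacement from kappa opioid receptor in guinea pig cerebellar membranes; active means reduced radioligand binding relative to DMSO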
Sequence (P41144 whole entry, looked up): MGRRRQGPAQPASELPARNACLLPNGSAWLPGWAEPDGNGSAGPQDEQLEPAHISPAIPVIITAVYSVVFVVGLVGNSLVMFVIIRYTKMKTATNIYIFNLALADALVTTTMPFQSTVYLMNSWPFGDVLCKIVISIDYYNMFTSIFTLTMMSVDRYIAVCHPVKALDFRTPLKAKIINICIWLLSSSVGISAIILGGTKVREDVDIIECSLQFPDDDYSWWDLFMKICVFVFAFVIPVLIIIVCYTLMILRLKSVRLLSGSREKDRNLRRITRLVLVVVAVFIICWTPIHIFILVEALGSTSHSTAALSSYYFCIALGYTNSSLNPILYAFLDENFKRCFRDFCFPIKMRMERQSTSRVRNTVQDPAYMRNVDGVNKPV
Summary of the method: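 Signal is scintillation counts of filter-trapped radioligand bound to guinea pig cerebellar membrane receptor, measured 2 hours post-dosing. Activity is loss of binding versus DMSO, first at 25 uM in duplicate, then as concentration series for actives.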

| Compound | AC50 | outcome |
| --- | --- | --- |
| Cc1cc(C)c(C(=O)P(=O)(c2ccccc2)c2ccccc2)c(C)c1 | 25 µM (active) | – |
| CCCCOCCOP(=O)(OCCOCCCC)OCCOCCCC | 16.5 µM (active) | – |
| CSC(C)(C)C=NO | – | inactive |
